In PubChem BioAssay AID720621 (The Scripps Research Institute Molecular Screening Center, 2013):
The list shows a part of the results. Values without a mark were called inactive. The source made the active and inactive calls.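 How the source made its calls: active means inhibition above the mean of test compounds lying between the control limits plus 3 SD of those (cut at about 14% in these data); inactive means the rest.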

biological target: Fibrinogen beta chain (Homo sapiens) (UniProt P02675); experiment: DD(E) binders in alternate-peptide displacement assay, confirmation, counter-screen for fibrin DD(E)-Tn6 binding project, biochemical, fluorescence polarization, human fibrin (AID 720621); settings: TRITC-Tn6 fluorescence polarization displacement, at 8.3 µM, hits give high values, 0% = median of compound wells, not DMSO;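 further: 0% = median of compound wells and 100% = wells with Aha-Tn7 blocking peptide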
Sequence (P02675 whole entry, looked up): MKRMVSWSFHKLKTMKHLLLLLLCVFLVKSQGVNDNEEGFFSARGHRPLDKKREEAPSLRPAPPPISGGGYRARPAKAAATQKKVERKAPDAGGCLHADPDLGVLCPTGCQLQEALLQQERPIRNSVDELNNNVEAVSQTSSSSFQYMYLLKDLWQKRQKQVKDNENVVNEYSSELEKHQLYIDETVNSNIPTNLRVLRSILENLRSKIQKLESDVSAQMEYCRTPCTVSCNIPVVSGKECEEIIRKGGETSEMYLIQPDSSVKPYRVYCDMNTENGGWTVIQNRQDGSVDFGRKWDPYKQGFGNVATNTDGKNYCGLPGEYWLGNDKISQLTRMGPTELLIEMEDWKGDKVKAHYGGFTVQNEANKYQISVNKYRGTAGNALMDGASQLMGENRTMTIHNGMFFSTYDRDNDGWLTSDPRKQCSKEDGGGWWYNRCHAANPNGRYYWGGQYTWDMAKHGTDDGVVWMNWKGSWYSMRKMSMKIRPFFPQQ

Structure (SMILES) | inhibition
Cc1cc2cc(CNC(=O)c3ccc(S(=O)(=O)N4CCOCC4)cc3)ccc2[nH]1 | -5.66%
Oc1ccc(N=Cc2sc3ccccc3c2Cl)cc1 | -3.72%
COc1ccc(Nc2nc(-c3ccccc3)cs2)cc1 | 3.89%
CN1c2ccc(C=O)c3c(C=O)ccc(c23)N(C)C1(C)C | 1.94%
O=C(CCl)NNc1cccc(Cl)n1 | -4.59%
CCc1cc(-c2nnc(SCC(=O)NC3CC3)n2C)cs1 | 0.11%
CCOCC(=O)NCc1ccc2c(c1)cc(C)n2C | 3.45%
CONc1nc2nonc2nc1NOC | 0.1%
CCOC(=O)N1CCN(Cc2nc(N)nc(Nc3ccc(C)cc3)n2)CC1 | -2.92%
COc1ccc(Nc2nc(-c3cccnc3)nc3ccccc23)cn1 | 1.38%
Cc1ccc(-c2nc(C)sc2CC(=O)O)cc1 | 1.12%
Cc1cc(C)c2nc(NC(=O)C3CCCO3)sc2c1 (stereo unspecified) | 9.86%
O=C(NCCNc1ccccc1[N+](=O)[O-])c1ccccc1F | 1.36%
CCc1ccccc1NC(=S)Nc1cc(OC)c(NC(=O)C(C)C)cc1OC | 2.55%
Cc1nn(C)cc1N1C(=O)c2cccc3c(N)ccc(c23)C1=O | 12.5%
O=c1[nH]n(-c2ccc([N+](=O)[O-])cc2)c(=O)c2ccccc12 | -1.25%
COc1ccc(N2C(=O)NC(NS(=O)(=O)c3ccc(Cl)cc3)(C(F)(F)F)C2=O)cc1 (stereo unspecified) | 9.3%
Cc1nnsc1S(=O)(=O)Cc1ccccc1Cl | -7.19%
O=C(Nc1cccc(-c2nc3ccccc3[nH]2)c1)c1ccc(C(=O)Nc2cccc(-c3nc4ccccc4[nH]3)c2)cc1 | 4.67%
Cc1ccc(-c2nn(-c3ccccc3)cc2/C=C/C(=O)Nc2cccc(S(N)(=O)=O)c2)cc1 | 9.5%
COc1cc(NC(=O)c2ccc(CNc3c(N4CCCC4)c(=O)c3=O)cc2)cc(OC)c1OC | -3.04%
Cc1cc2ccccc2n1CCNC(=O)COc1ccc2ccccc2c1 | 4.66%
Cc1cc2nc3c(=O)[nH]c(=O)nc-3n(C[C@H](O)[C@H](O)[C@H](O)CO)c2cc1C | 53.3% (active)
O=c1cc(Cn2nnc(-c3ccc(Cl)cc3)n2)nc2sccn12 | 0.44%
Cc1ccc(NC(=O)CN2CCc3ccccc3C2)cc1 | -3.5%
CCC1C(=O)NCCN1C(=O)c1ccc2nc(Cc3ccc(OC)cc3)oc2c1 (stereo unspecified) | -2.38%
